Common to all, as to assay: NCI-60 one-dose screen, 48 h (100 = growth as untreated, 0 = no growth, -100 = all killed)
For assay [1], the system named is NCI-H23 lung. Particulars: 10 µM.
For assay [2], the system named is NCI-H226 lung. As to conditions: 10 µM.
In assay [3] the test system is NCI-H322M lung. As to conditions: 10 µM.
Assay [4] concerns HOP-62 NSCLC. Particulars: 10 µM.
Assay [5] deals with NCI-H460 lung. Particulars: 10 µM.
Assay [6] relates to HOP-92 NSCLC. Particulars: 10 µM.
The test system of assay [7] is NCI-H522 lung. As to conditions: 10 µM unless noted.
The test system of assay [8] is A549/ATCC NSCLC. Particulars: 10 µM.
Assay [9] deals with 786-0 renal. Particulars: 10 µM.
Assay [10] has as its system COLO 205 colon. Particulars: 10 µM.
The test system of assay [11] is DU-145 prostate. As to conditions: 10 µM unless noted.
The test system of assay [12] is K-562 leukemia. As to conditions: 10 µM.
Assay [13] relates to MALME-3M melanoma. Particulars: 10 µM.
Assay [14] concerns MDA-MB-231 breast. As to conditions: 10 µM.
The subject of assay [15] is RXF 393 renal. As to conditions: 10 µM unless noted.
For assay [16], the system named is SF-268 CNS. Particulars: 10 µM.
Assay [17] deals with SF-295 CNS. As to conditions: 10 µM.
Assay [18] relates to SF-539 CNS. As to conditions: 10 µM.
Assay [19] relates to UACC-257 melanoma. As to conditions: 10 µM.
The subject of assay [20] is M14 melanoma. Particulars: 10 µM.

Values joined by “and” are separate entries in the source; they are usually repeats but may differ in a detail not shown here. Equal entries are not always repeated. The panel holds about 83,000 compounds, 20% with a hit somewhere; the sample as a whole holds those more often.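 The test compound was applied at a single concentration to cells in 96-well plates for 48 hours, and percent growth was recorded.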 Active and inactive are the calls of the source. The calls were made as follows: active = growth percent below 10; inactive = the rest. Where a SMILES comes first, the peptide text is derived from it. [ ]: non-standard residue; d: D form. ξ: configuration not given here. ξV = CC(C)C(N)C(=O)O

`Cc1nc(N=C(N)N)nc2ccc3ccccc3c12`: the growth in assay [1] is 27.6% (inactive); in assay [2], 25.8% (inactive); in [3], -3.99% (active); in assay [4], -14% (active); in assay [5], -44.4% (active); in [6], -25.5% (active). The growth was -35.1% (active) in assay [7]; 20.6% (inactive) in assay [8]; 10.8% (inactive) in [9]; -16.4% (active) in [10]; 5.58% (active) in assay [11]; -4.93% (active) in assay [12]. Besides, the growth in assay [13] is -37.8% (active); in assay [14], -0.868% (active); in [15], 4.87% (active); in assay [16] it was -25.4% (active); in assay [17] it was 1.84% (active); in assay [18], 4.58% (active). Also, the results for the growth in assay [19] and in [20] were -9.97% (active) and 4.95% (active), respectively.

`O=C(/C=C/c1cccnc1)c1ccccc1`: the growth was 96.6% (inactive) in assay [1]; 96.6% (inactive) in assay [2]; 113% (inactive) in assay [3]; 108% (inactive) in [4]; 87.6% (inactive) in assay [5]; 84% (inactive) in assay [6]. The growth in assay [7] was -44.2% (active); in [8] it was 99.3% (inactive); in assay [9], 93.7% (inactive); in assay [10], 101% (inactive); in assay [11], 105% (inactive); in [12] it was 28.9% (inactive). Besides, the growth in [13] is 94.2% (inactive); in assay [14] it was 116% (inactive); in [15], 112% (inactive); in [16], 100% (inactive); in [17] it was 112% (inactive); in assay [18] it was 96.2% (inactive). For the same compound, the growth was 93.5% (inactive) in assay [19] and 88.6% (inactive) in assay [20].

`CCCCCCCCCCCCCCCCCCOCC(COP(=O)([O-])OCC[N+](C)(C)C)OC` (stereo not drawn): the growth in [1] is 89.1% (inactive); in [2], 93.9% (inactive); in [3], 107% (inactive); in [4], 44% (inactive); in assay [5] it was 46.4% (inactive); in assay [6], 59.9% (inactive). In addition, the growth is 73% (inactive) in assay [7]; 97.5% (inactive) in assay [8]; 87.6% (inactive) in assay [9]; 2.62% (active) in [10]; 129% (inactive) in assay [11]; 104% (inactive) in [12]. Further, the growth is 80.7% (inactive) in assay [13]; 74.4% (inactive) in assay [14]; 47.2% (inactive) in assay [15]; 79.6% (inactive) in assay [16]; 89.9% (inactive) in assay [17]; 88.8% (inactive) in assay [18]. The growth in [19] was 95% (inactive).

Regarding `CC(C)C(NC(=O)CN)C(=O)O` (stereo not drawn) (H-Gly-[ξV]-OH), the growth was 101% (inactive) and 106% (inactive) in assay [1]; 102% (inactive) and 100% (inactive) in [2]; 100% (inactive) and 105% (inactive) in assay [3]; 106% (inactive) and 98% (inactive) in [4]; 113% (inactive) and 103% (inactive) in [5]; 102% (inactive) in assay [6]. Besides, the growth was 95.9% (inactive) and 89.7% (inactive) in assay [7]; 95% (inactive) and 99.2% (inactive) in assay [8]; 95.1% (inactive) and 106% (inactive) in assay [9]; 117% (inactive) and 113% (inactive) in assay [10]; 107% (inactive) and 110% (inactive) in [11]; 92.9% (inactive) and 104% (inactive) in assay [12]. Moreover, the growth in assay [13] was 101% (inactive) and 99.8% (inactive); in [14], 106% (inactive); in [15] it was 104% (inactive) and 108% (inactive); in [16], 104% (inactive) and 101% (inactive); in assay [17], 97.4% (inactive) and 101% (inactive); in assay [18], 103% (inactive) and 106% (inactive). Further, the growth was 110% (inactive) and 101% (inactive) in assay [19]; 105% (inactive) and 108% (inactive) in assay [20].

Take `CCCCCCCCCCSC(=N)N`: the growth is 87.4% (inactive) in assay [1]; 99.7% (inactive) in assay [2]; 88.7% (inactive) in assay [3]; 68% (inactive) in assay [4]; 23.8% (inactive) in assay [5]; 21.6% (inactive) in assay [6]. The growth in assay [7] is 45.6% (inactive); in assay [8], 77% (inactive); in [9], 51% (inactive); in assay [10], -84% (active); in assay [11] it was 79.9% (inactive); in assay [12] it was 11.1% (inactive). Besides, the growth in assay [13] is 81.3% (inactive); in assay [14] it was 13% (inactive); in assay [15], 46.1% (inactive); in assay [16], 73.9% (inactive); in assay [17], 56.4% (inactive); in assay [18], 68.4% (inactive). Further, in assay [19], the growth is 29.8% (inactive).

In the case of `Nc1ccc2cc3ccc(N)cc3nc2c1`, the growth in [1] was 101% (inactive) and 3.42% (active); in assay [2], 87% (inactive) and -2.76% (active); in assay [3], -7.06% (active); in assay [4] it was 6.72% (active); in assay [5], 102% (inactive) and 0.17% (active); in assay [6], 96.7% (inactive) and -1.28% (active). The growth in assay [7] is -50.9% (active); in assay [8], 84.3% (inactive) and 2.08% (active); in [9] it was 113% (inactive) and 43.8% (inactive); in assay [10], 109% (inactive) and -39.2% (active); in assay [11] it was 112% (inactive) and 24.3% (inactive); in assay [12] it was 9.74% (active). Moreover, the growth is 107% (inactive) and -50.9% (active) in assay [13]; 97% (inactive) and 18.4% (inactive) in assay [14]; 127% (inactive) and 8.54% (active) in assay [15]; 115% (inactive) and 18.5% (inactive) in assay [16]; 114% (inactive) and 14.4% (inactive) in assay [17]; 107% (inactive) and 21% (inactive) in assay [18]. Further, the growth in assay [19] was 107% (inactive) and -17.1% (active); in assay [20] it was 107% (inactive) and 12.6% (inactive).

For the origin of these results see PubChem BioAssay (NCI).
